Key:
Assay in all cases: DAPPL (digital affinity profiling via proximity ligation, sequencing); 10 mM Tris-HCl pH 7.5, 50 mM NaCl, 1 mM DTT, 4% glycerol, room temperature, 30 min; GST-TFs on glutathione beads, 16-mer random dsDNA library, 0.1% formaldehyde crosslink after washing; high values mean tight binding
FEV = molecular target: T1, FEV (Homo sapiens, UniProt Q99581 1-238); conditions: protein: recombinant; tags: N-terminal GST; dsDNA, one strand shown
T1 sequence: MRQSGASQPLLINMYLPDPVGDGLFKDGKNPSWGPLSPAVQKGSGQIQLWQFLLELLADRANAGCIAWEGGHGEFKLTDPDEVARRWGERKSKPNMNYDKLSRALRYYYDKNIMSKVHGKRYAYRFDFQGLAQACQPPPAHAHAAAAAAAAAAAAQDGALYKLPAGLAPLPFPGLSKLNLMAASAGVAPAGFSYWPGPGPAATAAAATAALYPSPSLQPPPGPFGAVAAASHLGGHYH
Outline: (§1)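 Beads coated with glutathione captured GST-fused human transcription factors that had been expressed in yeast, and the factors were then given DNA barcodes and pooled with a tag-only sample. The pools were incubated with 200 nmole of a random double-stranded 16-mer DNA library in Tris/NaCl/DTT/glycerol buffer for 30 min at room temperature, washed, crosslinked with 0.1% formaldehyde and proximity-ligated with BsaI/T4 ligase at 37 °C for 1 h. PCR amplification and Illumina NextSeq500 sequencing came last. Binding signal is each hexamer's read frequency for a factor divided by its frequency for the tag-only sample.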

ETV5 = ETV5 (Homo sapiens, UniProt P41161 1-510); conditions: protein: recombinant; tags: N-terminal GST; dsDNA, one strand shown
Outline: as §1

HSF1 = HSF1 (Homo sapiens, UniProt Q00613 1-529); conditions: protein: recombinant; tags: N-terminal GST; chain copies: 3; dsDNA, one strand shown
Outline: as §1

SPIC = molecular target: T2, SPIC (Homo sapiens, UniProt Q8N5J4 1-248); conditions: protein: recombinant; tags: N-terminal GST; dsDNA, one strand shown
T2 sequence: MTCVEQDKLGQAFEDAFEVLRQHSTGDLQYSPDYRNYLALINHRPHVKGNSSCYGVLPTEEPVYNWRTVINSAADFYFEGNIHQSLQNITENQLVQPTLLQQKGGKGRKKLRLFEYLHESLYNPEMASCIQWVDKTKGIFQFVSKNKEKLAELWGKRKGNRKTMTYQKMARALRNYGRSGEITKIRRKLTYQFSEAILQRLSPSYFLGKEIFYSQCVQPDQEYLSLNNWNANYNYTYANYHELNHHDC
Outline: as §1

ELF4 = ELF4 (Homo sapiens, UniProt Q99607 1-663); conditions: protein: recombinant; tags: N-terminal GST; dsDNA, one strand shown
Outline: as §1

ELK4 = molecular target: T3, ELK4 (Homo sapiens, UniProt P28324-2 1-405); conditions: protein: recombinant; tags: N-terminal GST; dsDNA, one strand shown
T3 sequence: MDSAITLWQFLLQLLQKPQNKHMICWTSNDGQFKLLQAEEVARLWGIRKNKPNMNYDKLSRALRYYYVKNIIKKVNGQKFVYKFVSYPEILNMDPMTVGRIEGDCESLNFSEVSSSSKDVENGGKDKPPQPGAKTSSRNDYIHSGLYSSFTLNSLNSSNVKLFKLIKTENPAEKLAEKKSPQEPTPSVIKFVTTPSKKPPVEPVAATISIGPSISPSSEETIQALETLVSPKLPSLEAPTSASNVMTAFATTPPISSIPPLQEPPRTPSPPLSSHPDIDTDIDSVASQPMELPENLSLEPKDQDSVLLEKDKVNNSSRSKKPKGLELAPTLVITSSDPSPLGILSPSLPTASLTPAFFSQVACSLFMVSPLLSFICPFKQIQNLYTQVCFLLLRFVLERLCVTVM
Outline: as §1

ETV2 = molecular target: T4, ETV2 (Homo sapiens, UniProt O00321 1-342); conditions: protein: recombinant; tags: N-terminal GST; dsDNA, one strand shown
T4 sequence: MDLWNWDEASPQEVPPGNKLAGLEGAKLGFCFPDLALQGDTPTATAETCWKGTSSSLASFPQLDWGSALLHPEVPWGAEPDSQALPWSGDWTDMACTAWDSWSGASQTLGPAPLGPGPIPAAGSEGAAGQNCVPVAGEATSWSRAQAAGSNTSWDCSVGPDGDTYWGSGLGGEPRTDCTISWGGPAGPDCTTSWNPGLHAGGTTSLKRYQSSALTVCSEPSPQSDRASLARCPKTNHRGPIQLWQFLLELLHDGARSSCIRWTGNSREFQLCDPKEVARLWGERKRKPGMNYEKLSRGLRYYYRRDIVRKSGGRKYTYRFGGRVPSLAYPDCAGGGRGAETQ
Outline: as §1

ELF3 = molecular target: T5, ELF3 (Homo sapiens, UniProt P78545 1-371); conditions: protein: recombinant; tags: N-terminal GST; dsDNA, one strand shown
T5 sequence: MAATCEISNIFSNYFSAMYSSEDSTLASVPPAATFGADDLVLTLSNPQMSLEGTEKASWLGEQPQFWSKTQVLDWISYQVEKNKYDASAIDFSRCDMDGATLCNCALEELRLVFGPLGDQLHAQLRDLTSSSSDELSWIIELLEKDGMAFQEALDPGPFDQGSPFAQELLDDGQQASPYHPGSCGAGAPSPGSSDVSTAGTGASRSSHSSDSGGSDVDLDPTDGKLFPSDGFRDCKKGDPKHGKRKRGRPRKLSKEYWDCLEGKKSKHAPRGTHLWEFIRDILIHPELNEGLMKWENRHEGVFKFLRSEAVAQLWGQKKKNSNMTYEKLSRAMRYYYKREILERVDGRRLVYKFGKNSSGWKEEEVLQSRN
Outline: as §1

CRX = CRX (Homo sapiens, UniProt O43186 1-299); conditions: protein: recombinant; tags: N-terminal GST; dsDNA, one strand shown
Outline: as §1

ETV1 = ETV1 (Homo sapiens, UniProt P50549 1-477); conditions: protein: recombinant; tags: N-terminal GST; dsDNA, one strand shown
Outline: as §1

ERF = molecular target: T6, ERF (Homo sapiens, UniProt P50548 1-548); conditions: protein: recombinant; tags: N-terminal GST; dsDNA, one strand shown
T6 sequence: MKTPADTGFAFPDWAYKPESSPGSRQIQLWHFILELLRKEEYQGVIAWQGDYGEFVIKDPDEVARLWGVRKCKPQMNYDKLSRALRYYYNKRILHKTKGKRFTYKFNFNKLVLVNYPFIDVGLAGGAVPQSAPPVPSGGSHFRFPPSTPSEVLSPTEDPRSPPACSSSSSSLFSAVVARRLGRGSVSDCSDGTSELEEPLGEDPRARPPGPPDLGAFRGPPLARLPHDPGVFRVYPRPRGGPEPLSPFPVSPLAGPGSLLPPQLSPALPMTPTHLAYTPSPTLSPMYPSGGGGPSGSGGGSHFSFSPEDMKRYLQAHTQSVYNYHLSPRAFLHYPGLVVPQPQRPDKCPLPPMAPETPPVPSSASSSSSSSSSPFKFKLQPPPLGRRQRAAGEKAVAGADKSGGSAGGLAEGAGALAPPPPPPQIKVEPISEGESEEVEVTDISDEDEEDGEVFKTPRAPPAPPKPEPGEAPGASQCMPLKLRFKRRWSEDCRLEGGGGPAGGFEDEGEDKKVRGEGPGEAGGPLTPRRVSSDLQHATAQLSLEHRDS
Outline: as §1

ETV3L = molecular target: T7, ETV3L (Homo sapiens, UniProt Q6ZN32 1-361); conditions: protein: recombinant; tags: N-terminal GST; dsDNA, one strand shown
T7 sequence: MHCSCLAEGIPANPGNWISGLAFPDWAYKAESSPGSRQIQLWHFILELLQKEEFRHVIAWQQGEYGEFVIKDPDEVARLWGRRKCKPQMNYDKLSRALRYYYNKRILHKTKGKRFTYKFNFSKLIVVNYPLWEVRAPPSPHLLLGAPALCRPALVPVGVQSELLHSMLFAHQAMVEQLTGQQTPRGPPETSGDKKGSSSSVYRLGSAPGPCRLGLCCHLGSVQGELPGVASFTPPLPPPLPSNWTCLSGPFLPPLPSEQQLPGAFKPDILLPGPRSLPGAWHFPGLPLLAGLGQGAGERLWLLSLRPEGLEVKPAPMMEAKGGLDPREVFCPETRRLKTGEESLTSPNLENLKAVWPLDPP
Outline: as §1

ETS2 = molecular target: T8, ETS2 (Homo sapiens, UniProt P15036 1-469); conditions: protein: recombinant; tags: N-terminal GST; dsDNA, one strand shown
T8 sequence: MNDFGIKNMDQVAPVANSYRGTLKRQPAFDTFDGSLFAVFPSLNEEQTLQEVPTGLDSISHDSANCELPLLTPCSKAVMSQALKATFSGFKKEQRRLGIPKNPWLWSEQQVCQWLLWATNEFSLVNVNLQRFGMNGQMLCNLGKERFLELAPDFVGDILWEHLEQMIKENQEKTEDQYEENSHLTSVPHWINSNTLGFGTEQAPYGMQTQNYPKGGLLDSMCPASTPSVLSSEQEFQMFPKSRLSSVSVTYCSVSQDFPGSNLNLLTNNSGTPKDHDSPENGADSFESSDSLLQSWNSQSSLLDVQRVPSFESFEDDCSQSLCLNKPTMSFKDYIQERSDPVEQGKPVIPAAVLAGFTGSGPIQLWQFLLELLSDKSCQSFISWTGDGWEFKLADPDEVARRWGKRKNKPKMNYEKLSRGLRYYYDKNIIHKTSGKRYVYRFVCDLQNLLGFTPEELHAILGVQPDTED
Outline: as §1

SPDEF = molecular target: T9, SPDEF (Homo sapiens, UniProt O95238 1-335); conditions: protein: recombinant; tags: N-terminal GST; dsDNA, one strand shown
T9 sequence: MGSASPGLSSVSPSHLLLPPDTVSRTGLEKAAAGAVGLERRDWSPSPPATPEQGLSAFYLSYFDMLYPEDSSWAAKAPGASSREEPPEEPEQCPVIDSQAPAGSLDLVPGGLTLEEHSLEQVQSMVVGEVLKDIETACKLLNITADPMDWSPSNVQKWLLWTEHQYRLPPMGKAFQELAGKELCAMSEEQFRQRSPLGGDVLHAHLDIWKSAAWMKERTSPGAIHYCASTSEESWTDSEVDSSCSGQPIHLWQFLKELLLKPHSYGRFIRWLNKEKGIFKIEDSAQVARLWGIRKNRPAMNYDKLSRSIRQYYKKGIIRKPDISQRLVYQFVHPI
Outline: as §1

ETV7 = molecular target: T10, ETV7 (Homo sapiens, UniProt Q9Y603 1-341); conditions: protein: recombinant; tags: N-terminal GST; dsDNA, one strand shown
T10 sequence: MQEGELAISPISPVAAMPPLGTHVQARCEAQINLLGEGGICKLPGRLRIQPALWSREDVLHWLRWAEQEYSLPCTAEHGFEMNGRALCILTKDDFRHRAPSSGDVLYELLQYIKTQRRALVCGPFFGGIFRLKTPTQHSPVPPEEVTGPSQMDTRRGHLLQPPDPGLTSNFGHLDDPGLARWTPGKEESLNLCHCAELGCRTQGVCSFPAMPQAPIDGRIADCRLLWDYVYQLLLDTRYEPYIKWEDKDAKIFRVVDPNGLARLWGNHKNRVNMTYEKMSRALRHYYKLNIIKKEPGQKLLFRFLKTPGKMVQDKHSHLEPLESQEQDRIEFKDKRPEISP
Outline: as §1

ELF5 = molecular target: T11, ELF5 (Homo sapiens, UniProt Q9UKW6-2 1-255); conditions: protein: recombinant; tags: N-terminal GST; dsDNA, one strand shown
T11 sequence: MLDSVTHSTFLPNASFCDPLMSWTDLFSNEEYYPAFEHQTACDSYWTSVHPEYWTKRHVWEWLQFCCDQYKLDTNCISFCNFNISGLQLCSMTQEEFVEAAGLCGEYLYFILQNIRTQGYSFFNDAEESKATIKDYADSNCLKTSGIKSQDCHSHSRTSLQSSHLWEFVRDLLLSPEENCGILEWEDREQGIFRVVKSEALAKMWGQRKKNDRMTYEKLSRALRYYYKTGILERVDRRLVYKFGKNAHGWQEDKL
Outline: as §1

ETV3 = molecular target: T12, ETV3 (Homo sapiens, UniProt P41162-2 1-143); conditions: protein: recombinant; tags: N-terminal GST; dsDNA, one strand shown
T12 sequence: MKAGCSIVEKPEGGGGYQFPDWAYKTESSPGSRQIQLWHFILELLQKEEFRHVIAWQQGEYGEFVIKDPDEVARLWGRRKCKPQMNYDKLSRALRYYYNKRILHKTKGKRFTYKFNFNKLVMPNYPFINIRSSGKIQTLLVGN
Outline: as §1

ETV6 = ETV6 (Homo sapiens, UniProt P41212 1-452); conditions: protein: recombinant; tags: N-terminal GST; dsDNA, one strand shown
Outline: as §1

ETV5, sequence (P41161 whole entry): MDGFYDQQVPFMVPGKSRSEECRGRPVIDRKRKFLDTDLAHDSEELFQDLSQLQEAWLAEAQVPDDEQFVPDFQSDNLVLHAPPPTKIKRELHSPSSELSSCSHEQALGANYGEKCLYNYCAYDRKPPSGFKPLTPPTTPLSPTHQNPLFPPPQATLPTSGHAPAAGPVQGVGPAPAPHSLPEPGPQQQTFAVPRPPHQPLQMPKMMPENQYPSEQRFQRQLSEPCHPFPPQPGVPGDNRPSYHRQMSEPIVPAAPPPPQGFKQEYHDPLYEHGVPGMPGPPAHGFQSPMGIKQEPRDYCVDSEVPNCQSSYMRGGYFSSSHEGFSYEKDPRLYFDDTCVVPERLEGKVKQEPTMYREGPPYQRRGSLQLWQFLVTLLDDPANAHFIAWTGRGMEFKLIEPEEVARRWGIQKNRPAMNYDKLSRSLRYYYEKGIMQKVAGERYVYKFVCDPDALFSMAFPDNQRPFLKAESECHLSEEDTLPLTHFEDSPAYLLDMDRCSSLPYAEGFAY
ETV6, sequence (P41212 whole entry): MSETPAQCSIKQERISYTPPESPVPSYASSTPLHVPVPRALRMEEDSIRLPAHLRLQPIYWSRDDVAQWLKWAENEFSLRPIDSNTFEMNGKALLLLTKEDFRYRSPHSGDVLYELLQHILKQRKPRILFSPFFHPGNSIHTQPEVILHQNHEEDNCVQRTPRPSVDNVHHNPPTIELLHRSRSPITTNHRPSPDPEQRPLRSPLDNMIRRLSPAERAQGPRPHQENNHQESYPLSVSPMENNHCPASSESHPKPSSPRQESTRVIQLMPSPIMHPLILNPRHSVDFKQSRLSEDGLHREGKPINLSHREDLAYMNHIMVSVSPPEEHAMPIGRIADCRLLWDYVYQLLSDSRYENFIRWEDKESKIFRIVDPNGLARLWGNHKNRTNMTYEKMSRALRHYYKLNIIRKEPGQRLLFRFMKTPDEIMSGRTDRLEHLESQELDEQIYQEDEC
ELF4, sequence (Q99607 whole entry): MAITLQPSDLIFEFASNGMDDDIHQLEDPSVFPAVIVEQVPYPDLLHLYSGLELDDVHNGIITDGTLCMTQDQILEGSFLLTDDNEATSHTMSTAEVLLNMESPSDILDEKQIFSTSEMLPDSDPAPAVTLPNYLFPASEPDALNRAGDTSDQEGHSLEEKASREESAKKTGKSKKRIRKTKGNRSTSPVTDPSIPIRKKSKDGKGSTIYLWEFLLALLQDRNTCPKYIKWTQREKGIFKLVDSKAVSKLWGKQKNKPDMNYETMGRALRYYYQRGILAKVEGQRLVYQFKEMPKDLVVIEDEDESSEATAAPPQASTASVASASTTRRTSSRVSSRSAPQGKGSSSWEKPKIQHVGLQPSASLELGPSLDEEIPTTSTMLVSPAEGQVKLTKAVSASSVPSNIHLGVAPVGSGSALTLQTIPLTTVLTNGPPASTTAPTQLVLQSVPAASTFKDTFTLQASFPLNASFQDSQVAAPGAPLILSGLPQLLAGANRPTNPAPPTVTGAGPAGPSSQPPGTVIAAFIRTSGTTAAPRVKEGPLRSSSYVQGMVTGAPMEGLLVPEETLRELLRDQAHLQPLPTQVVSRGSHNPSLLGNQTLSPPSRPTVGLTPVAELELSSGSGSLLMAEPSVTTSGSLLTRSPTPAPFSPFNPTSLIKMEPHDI
CRX, sequence (O43186 whole entry): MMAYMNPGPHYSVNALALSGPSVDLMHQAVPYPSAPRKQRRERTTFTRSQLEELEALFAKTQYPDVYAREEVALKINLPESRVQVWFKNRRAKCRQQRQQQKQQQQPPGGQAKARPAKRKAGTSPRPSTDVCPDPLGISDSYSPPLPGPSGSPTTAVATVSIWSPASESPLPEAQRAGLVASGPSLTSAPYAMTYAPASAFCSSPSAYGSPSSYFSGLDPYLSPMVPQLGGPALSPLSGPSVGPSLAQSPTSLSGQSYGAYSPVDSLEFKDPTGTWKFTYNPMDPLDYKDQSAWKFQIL
HSF1, sequence (Q00613 whole entry): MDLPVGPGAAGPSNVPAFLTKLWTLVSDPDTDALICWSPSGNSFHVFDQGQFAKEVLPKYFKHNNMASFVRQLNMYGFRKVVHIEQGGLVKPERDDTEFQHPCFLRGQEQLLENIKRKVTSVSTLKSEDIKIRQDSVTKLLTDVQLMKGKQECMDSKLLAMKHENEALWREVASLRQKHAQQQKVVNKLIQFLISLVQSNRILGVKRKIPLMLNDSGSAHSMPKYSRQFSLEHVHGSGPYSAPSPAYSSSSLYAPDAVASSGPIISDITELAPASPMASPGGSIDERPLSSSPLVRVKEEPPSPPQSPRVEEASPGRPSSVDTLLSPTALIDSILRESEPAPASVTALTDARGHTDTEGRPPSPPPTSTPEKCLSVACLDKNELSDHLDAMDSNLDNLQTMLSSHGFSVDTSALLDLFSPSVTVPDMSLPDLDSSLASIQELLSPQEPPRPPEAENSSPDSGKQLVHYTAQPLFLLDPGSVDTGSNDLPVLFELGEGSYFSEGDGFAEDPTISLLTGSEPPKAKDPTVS
ETV1, sequence (P50549 whole entry): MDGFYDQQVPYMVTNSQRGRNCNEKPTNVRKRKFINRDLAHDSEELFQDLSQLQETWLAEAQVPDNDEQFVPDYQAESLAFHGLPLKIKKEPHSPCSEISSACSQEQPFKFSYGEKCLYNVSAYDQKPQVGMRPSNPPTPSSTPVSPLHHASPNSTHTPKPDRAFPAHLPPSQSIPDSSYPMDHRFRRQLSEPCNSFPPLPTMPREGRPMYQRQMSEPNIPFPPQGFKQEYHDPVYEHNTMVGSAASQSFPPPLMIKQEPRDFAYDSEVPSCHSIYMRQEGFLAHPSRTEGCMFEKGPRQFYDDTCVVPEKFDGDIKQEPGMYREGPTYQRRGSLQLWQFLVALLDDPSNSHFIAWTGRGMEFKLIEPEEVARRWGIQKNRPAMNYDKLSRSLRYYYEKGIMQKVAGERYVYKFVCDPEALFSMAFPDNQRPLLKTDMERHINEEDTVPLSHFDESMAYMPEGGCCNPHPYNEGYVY

Sequence: ATGCAT
- binding signal (FEV): 1.18 fold enrichment (6-mer frequency, TF over GST control)
- binding signal (ETV5): 1.19 fold enrichment (6-mer frequency, TF over GST control)
- binding signal (HSF1): 1 fold enrichment (6-mer frequency, TF over GST control)
- binding signal (SPIC): 1.31 fold enrichment (6-mer frequency, TF over GST control)
- binding signal (ELF4): 1.28 fold enrichment (6-mer frequency, TF over GST control)
- binding signal (ELK4): 1.11 fold enrichment (6-mer frequency, TF over GST control)
- binding signal (ETV2): 1.27 fold enrichment (6-mer frequency, TF over GST control)
- binding signal (ELF3): 1.07 fold enrichment (6-mer frequency, TF over GST control)
- binding signal (CRX): 1.05 fold enrichment (6-mer frequency, TF over GST control)
- binding signal (ETV1): 1.15 fold enrichment (6-mer frequency, TF over GST control)
- binding signal (ERF): 1.21 fold enrichment (6-mer frequency, TF over GST control)
- binding signal (ETV3L): 1.26 fold enrichment (6-mer frequency, TF over GST control)
- binding signal (ETS2): 1.21 fold enrichment (6-mer frequency, TF over GST control)
- binding signal (SPDEF): 1.32 fold enrichment (6-mer frequency, TF over GST control)
- binding signal (ETV7): 1.21 fold enrichment (6-mer frequency, TF over GST control)
- binding signal (ELF5): 1.15 fold enrichment (6-mer frequency, TF over GST control)
- binding signal (ETV3): 1.26 fold enrichment (6-mer frequency, TF over GST control)
- binding signal (ETV6): 1.2 fold enrichment (6-mer frequency, TF over GST control)

— PMC7862700, “An all-to-all approach to the identification of sequence-specific readers for epigenetic DNA modifications on cytosine”
